“And” between values parts separate entries of the source, which are not always exact repeats. Identical values can stand only once. Out of some 5,500 compounds screened, about 2,000 (36%) were called active. Roughly 18% stayed inconclusive and do not appear here. No stated cut-off is given here; in the data, active means normalized growth mostly below about 0.91 (no sharp cut-off); inconclusive means no clear call, values can overlap the other calls; inactive means mostly above about 0.92. The list shows a part of the results.
Assay: chemical genetic growth profiling, strain panel (AID 1159580);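 further: tested at 20 µM; growth read once vehicle control cultures reached saturation at 30 °C; 1 = growth at the plate median or of vehicle wells; lower values mean less growth of the strain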
Conditions: S. cerevisiae deletion strains, growth OD

Measured: normalized growth

NS(=O)(=O)c1cc2c(cc1C(F)(F)F)NCNS2(=O)=O
inactive: locus YAL013W, strain DEP1, hits give low values 1.03 | locus YAL021C, strain ccr4, hits give low values 0.995 | locus YAL026C, strain drs2, hits give low values 1 | locus YAL030W, strain snc1, hits give low values 0.995 | locus YBL061C, strain skt5, hits give low values 0.996 | locus YBR009C, strain hhf1, hits give low values 0.985 | locus YBR021W, strain FUR4, hits give low values 1 | locus YBR023C, strain chs3, hits give low values 0.989 | locus YBR171W, strain sec66, hits give low values 1.01 | locus YBR229C, strain ROT2, hits give low values 1.02 | locus YBR231C, strain swc5, hits give low values 0.975 | locus YBR279W, strain paf1, hits give low values 0.992 | locus YCL011C, strain gbp2, hits give low values 0.991 | locus YCL016C, strain dcc1, hits give low values 0.969 | locus YCL029C, strain bik1, hits give low values 0.997 | locus YCL061C, strain MRC1, hits give low values 0.997 | locus YCL069W, strain vba3, hits give low values 1 | locus YCR088W, strain abp1, hits give low values 0.999 | locus YDL005C, strain med2, hits give low values 0.99 | locus YDL035C, strain GPR1, hits give low values 1.03 | locus YDL040C, strain nat1, hits give low values 0.996 | locus YDL074C, strain BRE1, hits give low values 1.01 | locus YDL101C, strain DUN1, hits give low values 1.02 | locus YDL185W, strain tfp1, hits give low values 0.997 | locus YDL192W, strain arf1, hits give low values 0.993 | locus YDR001C, strain nth1, hits give low values 1 | locus YDR069C, strain doa4, hits give low values 1.01 | locus YDR101C, strain arx1, hits give low values 1 | locus YDR137W, strain rgp1, hits give low values 1.01 | locus YDR159W, strain sac3, hits give low values 0.966 | locus YDR162C, strain NBP2, hits give low values 1.02 | locus YDR195W, strain ref2 0.994 | locus YDR297W, strain sur2, hits give low values 1.01 | locus YDR318W, strain mcm21, hits give low values 0.986 | locus YDR334W, strain swr1, hits give low values 1.01 | locus YDR335W, strain msn5, hits give low values 0.999 | locus YDR388W, hits give low values 0.998 | locus YDR392W, strain spt3, hits give low values 0.939 | locus YDR502C, strain sam2, hits give low values 0.988 | locus YEL003W, strain gim4, hits give low values 1 | locus YEL037C, strain rad23, hits give low values 1.02 | locus YEL061C, strain CIN8 (second series), hits give low values 1.01 | locus YEL061C, strain CIN8, hits give low values 1.02 | locus YER015W, strain faa2, hits give low values 0.97 | locus YER016W, strain bim1, hits give low values 1 | locus YER110C, hits give low values 0.99 | locus YER111C, strain swi4, hits give low values 1 | locus YER155C, strain BEM2 (second series), hits give low values 0.98 | locus YER155C, strain BEM2, hits give low values 1 | locus YER167W, strain BCK2, hits give low values 1.01 | locus YFR010W, strain ubp6, hits give low values 1 | locus YGL078C, strain dbp3, hits give low values 0.983 | locus YGL086W, strain mad1, hits give low values 0.99 | locus YGL167C, strain pmr1, hits give low values 0.998 | locus YGL173C, strain kem1, hits give low values 0.998 | locus YGL227W, strain vid30, hits give low values 1 | locus YGL240W, strain doc1, hits give low values 0.965 | locus YGL248W, strain PDE1, hits give low values 1.02 | locus YGL253W, strain hxk2, hits give low values 1.01 | locus YGR135W, strain pre9, hits give low values 0.974 | locus YGR252W, strain gcn5, hits give low values 0.922 | locus YHR013C, strain ard1, hits give low values 0.989 | locus YHR027C, strain rpn1, hits give low values 1.01 | locus YHR030C, strain SLT2, hits give low values 1.01 and 0.988 | locus YHR079C, strain IRE1 (second series), hits give low values 0.998 | locus YHR079C, strain IRE1, hits give low values 0.984 | locus YHR094C, strain hxt1, hits give low values 0.993 | locus YHR129C, strain ARP1, hits give low values 1.02 | locus YHR142W, strain chs7, hits give low values 1.01 | locus YHR200W, strain rpn10, hits give low values 0.988 | locus YIL066C, strain RNR3, hits give low values 1.03 | locus YIL073C, strain SPO22, hits give low values 1.01 | locus YIL125W, strain kgd1, hits give low values 0.992 | locus YIR030C, strain dcg1, hits give low values 0.994 | locus YJL092W, strain hpr5, hits give low values 1 | locus YJL095W, strain BCK1 (second series), hits give low values 0.997 | locus YJL095W, strain BCK1, hits give low values 1.03 and 0.978 | locus YJL115W, strain asf1, hits give low values 1.01 | locus YJL129C, strain trk1, hits give low values 1.01 | locus YJL134W, strain LCB3, hits give low values 1.02 | locus YJL154C, strain vps35, hits give low values 0.993 | locus YJL164C, strain tpk1, hits give low values 0.992 | locus YJL166W, strain qcr8, hits give low values 0.993 | locus YJL168C, strain set2, hits give low values 0.987 | locus YJL187C, strain SWE1 (second series), hits give low values 1.02 | locus YJL187C, strain SWE1, hits give low values 0.994 | locus YJR043C, strain POL32, hits give low values 1.02 | locus YJR066W, strain TOR1, hits give low values 0.928 | locus YKL009W, strain mrt4, hits give low values 1 | locus YKL068W, hits give low values 1 | locus YKL085W, strain MDH1 (second series), hits give low values 0.999 | locus YKL085W, strain MDH1, hits give low values 0.999 | locus YKL160W, strain elf1, hits give low values 0.986 | locus YKL190W, strain CNB1, hits give low values 1.02 | locus YKR001C, strain vps1, hits give low values 1.01 | locus YKR026C, strain gcn3, hits give low values 0.993 | locus YKR091W, strain srl3, hits give low values 0.993 | locus YLL001W, strain dnm1, hits give low values 0.98 | locus YLL026W, hits give low values 0.994 | locus YLL041C, strain sdh2, hits give low values 0.997 | locus YLR027C, strain aat2, hits give low values 1.01 | locus YLR039C, strain RIC1, hits give low values 1.07 | locus YLR058C, strain SHM2, hits give low values 1.02 | locus YLR102C, strain apc9, hits give low values 0.985 | locus YLR113W, strain HOG1, hits give low values 0.991 | locus YLR221C, strain rsa3, hits give low values 0.974 | locus YLR258W, strain gsy2, hits give low values 0.992 | locus YLR262C, strain YPT6 (second series), hits give low values 1 | locus YLR262C, strain YPT6, hits give low values 1.03 | locus YLR268W, strain sec22, hits give low values 0.988 | locus YLR320W, strain mms22, hits give low values 0.988 | locus YLR330W, strain CHS5, hits give low values 1.02 | locus YLR342W, strain FKS1 (second series), hits give low values 1.01 | locus YLR342W, strain FKS1, hits give low values 1 | locus YLR357W, strain rsc2, hits give low values 0.971 | locus YLR370C, strain arc18, hits give low values 0.999 | locus YLR371W, strain rom2, hits give low values 0.979 | locus YLR384C, strain iki3, hits give low values 0.988 | locus YLR418C, strain cdc73, hits give low values 0.967 | locus YML016C, strain PPZ1, hits give low values 1.02 | locus YML032C, strain rad52, hits give low values 0.985 | locus YML120C, strain ndi1, hits give low values 0.983 | locus YML124C, strain tub3, hits give low values 0.988 | locus YMR058W, strain fet3, hits give low values 1.01 | locus YMR078C, strain ctf18, hits give low values 0.997 | locus YMR125W, strain sto1, hits give low values 0.982 | locus YMR129W, hits give low values 0.999 | locus YMR205C, strain PFK2, hits give low values 0.982 | locus YMR223W, strain ubp8, hits give low values 0.986 | locus YMR231W, strain pep5, hits give low values 0.998 | locus YMR307W, strain GAS1, hits give low values 1.01 | locus YNL067W, strain RPL9B, hits give low values 1.02 | locus YNL071W, strain lat1, hits give low values 1 | locus YNL153C, strain GIM3, hits give low values 1.01 | locus YNL183C, strain NPR1, hits give low values 0.96 | locus YNL209W, strain ssb2, hits give low values 0.986 | locus YNL233W, strain BNI4, hits give low values 1.02 | locus YNL248C, strain rpa49, hits give low values 1 | locus YNL250W, strain rad50, hits give low values 0.996 | locus YNL271C, strain bni1, hits give low values 0.999 | locus YNL298W, strain CLA4, hits give low values 0.983 | locus YNL307C, strain MCK1, hits give low values 0.988 | locus YNL322C, strain KRE1 (second series), hits give low values 0.99 | locus YNR049C, strain mso1, hits give low values 0.996 | locus YNR052C, strain pop2, hits give low values 0.991 | locus YOL012C, strain htz1 0.725 | locus YOL147C, strain pex11, hits give low values 0.991 | locus YOR001W, strain rrp6, hits give low values 1.01 | locus YOR061W, strain CKA2, hits give low values 1.03 | locus YOR069W, strain VPS5, hits give low values 1.02 | locus YOR070C, strain gyp1, hits give low values 0.992 | locus YOR080W, strain dia2, hits give low values 0.99 | locus YOR083W, strain WHI5, hits give low values 1.04 | locus YOR106W, strain vam3, hits give low values 0.974 | locus YOR136W, strain idh2, hits give low values 0.991 | locus YOR144C, strain elg1, hits give low values 0.991 | locus YOR184W, strain ser1, hits give low values 0.982 | locus YOR231W, strain MKK1, hits give low values 0.991 | locus YOR265W, strain rbl2, hits give low values 0.993 | locus YOR270C, strain vph1, hits give low values 1.03 | locus YOR290C, strain snf2, hits give low values 0.935 | locus YOR316C, strain cot1, hits give low values 0.997 | locus YPL051W, strain arl3, hits give low values 0.98 | locus YPL055C, strain LGE1, hits give low values 1.02 | locus YPL078C, strain atp4, hits give low values 1 | locus YPL106C, strain sse1, hits give low values 0.966 | locus YPL240C, strain hsp82, hits give low values 0.994 | locus YPL241C, strain CIN2, hits give low values 1.02 | locus YPL256C, strain CLN2, hits give low values 0.976 | locus YPR119W, strain clb2, hits give low values 0.994 | locus YPR141C, strain kar3, hits give low values 0.988 | locus YPR163C, strain tif3, hits give low values 0.995 | locus YPR167C, strain met16, hits give low values 0.987 | strain wtn01, hits give low values 0.977
